{"source": "PubChem BioAssay (NCATS)", "note": "Results filed as inconclusive are left out. Active and inactive are the calls of the source. Calls come from the whole dose curve; as a rule, active = well fitted inhibition curve with a large enough effect; inconclusive = small, poorly fitted or top-dose-only effect, or effect the other way; inactive = flat fitted curve, though single readings scatter."}
{"target": "ATP-dependent 6-phosphofructokinase (Trypanosoma brucei brucei) (UniProt O15648)", "sequence (O15648 whole entry, looked up)": "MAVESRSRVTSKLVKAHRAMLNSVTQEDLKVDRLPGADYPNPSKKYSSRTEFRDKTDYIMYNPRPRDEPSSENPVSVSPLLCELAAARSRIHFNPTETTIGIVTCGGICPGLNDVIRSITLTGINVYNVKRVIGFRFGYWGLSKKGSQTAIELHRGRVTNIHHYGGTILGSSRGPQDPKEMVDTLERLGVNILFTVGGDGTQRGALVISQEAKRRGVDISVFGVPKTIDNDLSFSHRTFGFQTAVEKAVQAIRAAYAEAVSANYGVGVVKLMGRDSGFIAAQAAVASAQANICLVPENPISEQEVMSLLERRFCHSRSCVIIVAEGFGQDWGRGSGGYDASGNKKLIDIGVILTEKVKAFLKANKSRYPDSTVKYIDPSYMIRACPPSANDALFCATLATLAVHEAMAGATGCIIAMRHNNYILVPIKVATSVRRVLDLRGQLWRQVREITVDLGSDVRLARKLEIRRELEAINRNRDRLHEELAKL", "experiment": "qHTS Assay to Find Inhibitors of T. brucei phosphofructokinase: hit validation (AID 492961);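 note: luminescence reports ADP formed as PFK phosphorylates fructose-6-phosphate with ATP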", "conditions": "T. brucei PFK, ADP-Glo luminescence; series mostly up to 51.4 µM", "summary_of_the_method": "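ADP-Glo luminescence read-out of ADP formed by 1.25 nM PFK from 0.1 mM ATP and 0.5 mM F6P (TEA pH 8.0, 45 min, RT). Compounds titrated; activity normalized to no-enzyme and full-enzyme controls.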"}
{"smiles": "CCC1=C[C@@H]2CN(C1)Cc1c([nH]c3ccccc13)[C@@](C(=O)OC)(c1cc3c(cc1OC)N(C)[C@@H]1[C@@](O)(C(=O)OC)[C@H](OC(C)=O)[C@]4(CC)C=CCN5CC[C@]31[C@@H]54)C2", "outcome": "inactive"}
{"smiles": "COc1cc(C(=O)NS(=O)(=O)c2ccccc2C)ccc1Cc1cn(C)c2ccc(NC(=O)OC3CCCC3)cc12", "outcome": "inactive"}
{"smiles": "CC[C@H]1CN2CCc3cc(OC)c(OC)cc3[C@H]2C[C@@H]1C[C@@H]1NCCc2cc(OC)c(OC)cc21", "outcome": "inactive"}
{"smiles": "CC1(C)O[C@@H]2C[C@@H]3[C@H]4C[C@@H](F)C5=CC(=O)C=C[C@]5(C)[C@@]4(F)[C@@H](O)C[C@]3(C)[C@]2(C(=O)CO)O1", "outcome": "inactive"}
{"smiles": "C[C@H]1C[C@@H]2[C@@H]([C@@H](O)C[C@@]3(C)[C@H]2CC[C@]3(O)C(=O)CO)[C@@]2(C)C=CC(=O)C=C12", "outcome": "inactive"}
{"smiles": "O=c1[nH]c(=O)n(C2CCCO2)cc1F", "note": "(stereo unspecified)", "outcome": "inactive"}
{"smiles": "Nc1ccc(S(=O)(=O)Nc2ncccn2)cc1", "outcome": "inactive"}
{"smiles": "COC(=O)C1=C(C)NC(C)=C(C(=O)OCCN2CCN(C(c3ccccc3)c3ccccc3)CC2)C1c1cccc([N+](=O)[O-])c1", "note": "(stereo unspecified)", "outcome": "inactive"}
{"smiles": "Nc1ccn([C@@H]2O[C@H](CO)[C@H](O)C2(F)F)c(=O)n1", "outcome": "inactive"}
{"smiles": "CN1c2cc(O)c(N=NC(N)=O)cc2CC1S(=O)(=O)O", "note": "(stereo unspecified)", "outcome": "inactive"}
{"smiles": "CC=CC1=C(C(=O)O)N2C(=O)[C@H](NC(=O)[C@H](N)c3ccc(O)cc3)[C@@H]2SC1", "outcome": "inactive"}
{"smiles": "COc1c(N2C[C@@H]3CCCN[C@H]3C2)c(F)cc2c(=O)c(C(=O)O)cn(C3CC3)c12", "outcome": "inactive"}
{"smiles": "CC(C)(C)NC(=O)[C@H]1CN(Cc2cccnc2)CCN1C[C@@H](O)C[C@@H](Cc1ccccc1)C(=O)N[C@H]1c2ccccc2C[C@H]1O", "outcome": "inactive"}
{"smiles": "O=C(O)CO.[NH2-].[NH2-].[Pt+2]", "outcome": "inactive"}
{"smiles": "Nc1ccn([C@@H]2CS[C@H](CO)O2)c(=O)n1", "outcome": "inactive"}
{"smiles": "COC(=O)C[C@](O)(CCCC(C)(C)O)C(=O)O[C@@H]1C(OC)=C[C@]23CCCN2CCc2cc4c(cc2[C@H]13)OCO4", "outcome": "inactive"}
